The record followed here is PubChem BioAssay.

Assay [1] in a line: Wnt pathway potentiators raising nuclear beta-catenin – imaging, WNT3A-conditioned medium, mouse C2C12, NPC library, primary screen (AID 1117326; in the data active = nuclear beta-catenin stimulation mostly above about 4.2%, no sharp cut-off; inactive = mostly below about 10%; note: reference of the scale not given here). Particulars: stronger effect = higher value.
The nature of assay [2]: stimulators of insulin release from INS-1E, primary screen, cell-based, 5 mM glucose, NPC library (AID 1117329;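 active = compound raises insulin release from rat beta cells at 5 mM glucose, no numeric limit stated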; note: reference of the scale not given here). The note with it: rat INS-1E insulin secretion, at 10 µM, stronger effect = higher value.
Assay [3] in a line: growth inhibition of GSK3B-pretreated HCT116 cells – cell-based, CellTiter-Glo, 0.2 to 20 µM (AID 1117336). The note with it: HCT116 viability after GSK3B inhibitor, at 20 µM, stronger effect = higher value.
Assay [4] in a line: inhibition of endothelial tube formation, primary screen, imaging, VEGF stimulated, CD31 staining, tube area, NPC library (AID 1117340;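 active = compound that reduces growth-factor-driven endothelial tube area in a mixed cell culture, no cutoff stated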). The note with it: VEGF-stimulated ADSC/ECFC co-culture, at 10 µM, stronger effect = higher value.
Assay [5] in a line: GLP1 release stimulators, primary, NCI-H716, NPC library (AID 1117341;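 active = compound raises GLP1 secretion from the human gut endocrine cells, with no numeric limit stated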; note: reference of the scale not given here). Particulars: NCI-H716 cells, at 10 µM, stronger effect = higher value.
A short description of assay [6]: HCT116 colon cancer cell growth inhibition, primary screen, CellTiter-Glo luminescence, NPC library (AID 1117342;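 active = compounds that lower survival of HCT116 colon cancer cells in the luminescence readout, no numeric limit stated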). The note with it: at 20 µM (top of the series). Background: ATP-based viability assays read luminescence as a measure of living cells.
The nature of assay [7]: reduced SW480 viability measured with CellTiter-Glo, NPC library, primary (AID 1117343;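 active = compounds that lower viability of the colon cancer cells in the luminescence readout, with no numeric limit stated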). Particulars: CellTiter-Glo luminescence; at 20 µM (top of the series).
Assay [8] in a line: NPC library primary testing for decreased DLD-1 cell viability via CellTiter-Glo (AID 1117346;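 active = compounds that lower survival of DLD-1 colon cancer cells in the luminescence readout, no cutoff given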). The note with it: DLD-1 viability, CellTiter-Glo luminescence; at 20 µM (top of the series).

Structures are written as SMILES. Calls of active or inactive are those of the source.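 Rule for the calls, unless noted: active = compounds lowering colon cancer cell viability after pretreatment blocking the GSK3B kinase; inactive = the rest.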

Take `O=c1[nH]c2ccccc2c(=O)n1CCCl`: the nuclear beta-catenin stimulation in assay [1] (at 10 µM) is 3.3% (inactive); in assay [1] (stimulation, at 2 µM) it was 1.4%. For the same compound, the insulin secretion stimulation in assay [2] was 1.3% (inactive). For the same compound, the viability decrease in assay [3] is 41.6% (inactive). The tube area decrease in assay [4] was -18.9% (inactive). Moreover, the GLP1 secretion stimulation in assay [5] was 2.8% (inactive). For the same compound, in assay [6], the inhibition of viability was 30.4% (inactive). Further, the viability decrease (inhibition) in assay [7] is 50.6% (active); in assay [8], 20.2% (inactive).
With `O=S(=O)(O)c1ccc2c(N=Nc3ccc(S(=O)(=O)O)c4ccccc34)c(O)c(S(=O)(=O)O)cc2c1`, the nuclear beta-catenin stimulation is 0.7% (inactive) in assay [1] (at 10 µM) and 0.1% in assay [1] (stimulation, at 2 µM). The insulin secretion stimulation in assay [2] is 2.6% (inactive). In assay [3], the viability decrease is 0% (inactive). In addition, in assay [4], the tube area decrease was 11.5% (inactive). Moreover, the GLP1 secretion stimulation in assay [5] was -3.9% (inactive). Also, the inhibition of viability in assay [6] was 2.8% (inactive). Also, the viability decrease (inhibition) was 19.3% (inactive) in assay [7] and 6.8% (inactive) in assay [8].
Take `CC1(C)OC[C@@H](COC(=O)CCc2ccc(OC[C@@H](O)CNCCNC(=O)N3CCOCC3)cc2)O1`: the nuclear beta-catenin stimulation is 0.8% (inactive) in assay [1] (at 10 µM) and 1.1% in assay [1] (stimulation, at 2 µM). The insulin secretion stimulation in assay [2] was 4% (inactive). Further, the viability decrease in assay [3] is -3.9% (inactive). For the same compound, the tube area decrease in assay [4] is -22.2% (inactive). Besides, the GLP1 secretion stimulation in assay [5] was 0.6% (inactive). Besides, in assay [6], the inhibition of viability is 8% (inactive). Further, the viability decrease (inhibition) in assay [7] was 33.8% (inactive); in assay [8], 44% (inactive).
With `CCCCCCCCCCCCCC(=O)OC(C)C`, the nuclear beta-catenin stimulation is 1.2% (inactive) in assay [1] (at 10 µM) and -0.6% in assay [1] (stimulation, at 2 µM). Also, the insulin secretion stimulation in assay [2] is 0.9% (inactive). In addition, in assay [3], the viability decrease is -8.2% (inactive). Besides, in assay [4], the tube area decrease is -9.5% (inactive). Also, the GLP1 secretion stimulation in assay [5] was -0.1% (inactive). The inhibition of viability in assay [6] is 8.25% (inactive). The viability decrease (inhibition) in assay [7] is 7.7% (inactive); in assay [8] it was 24.3% (inactive).
For `NC[C@H]1O[C@H](O[C@@H]2[C@@H](O)[C@@H](O[C@H]3O[C@H](CO)[C@@H](O)[C@H](N)[C@@H]3O)[C@H](N)C[C@@H]2N)[C@H](O)[C@@H](O)[C@H]1O`, the nuclear beta-catenin stimulation in assay [1] (at 10 µM) is -1.2% (inactive); in assay [1] (stimulation, at 2 µM) it was -0.6%. Moreover, the insulin secretion stimulation in assay [2] was -0.8% (inactive). Also, the viability decrease in assay [3] was -36.2% (inactive). In addition, in assay [4], the tube area decrease was -10.7% (inactive). Moreover, the GLP1 secretion stimulation in assay [5] was -0.1% (inactive). The inhibition of viability in assay [6] was -13.3% (inactive). In addition, the viability decrease (inhibition) in assay [7] was -2.1% (inactive); in assay [8] it was -23.8% (inactive).
As to `O=C(COCCOCCOCC(=O)Nc1c(I)cc(I)c(C(=O)O)c1I)Nc1c(I)cc(I)c(C(=O)O)c1I`, the nuclear beta-catenin stimulation in assay [1] (at 10 µM) is 0.1% (inactive); in assay [1] (stimulation, at 2 µM) it was -1.8%. Also, in assay [2], the insulin secretion stimulation was 2.45% (inactive). Also, the viability decrease in assay [3] was -23.9% (inactive). Besides, the tube area decrease in assay [4] is -2.4% (inactive). Moreover, in assay [5], the GLP1 secretion stimulation was -3.2% (inactive). Also, the inhibition of viability in assay [6] is -13.4% (inactive). For the same compound, the results for the viability decrease (inhibition) in assay [7] and in assay [8] were -37.4% (inactive) and -13.3% (inactive), respectively.
On to `CCC(=O)Oc1ccc2c(c1)CC[C@@H]1[C@H]2CC[C@]2(C)[C@@H](OC(=O)CC)CC[C@@H]12`, for which the nuclear beta-catenin stimulation was -0.2% (inactive) in assay [1] (at 10 µM) and 0.2% in assay [1] (stimulation, at 2 µM). Moreover, in assay [2], the insulin secretion stimulation is 0.1% (inactive). Further, the viability decrease in assay [3] is 33.4% (inactive). In assay [4], the tube area decrease was 28% (inactive). Besides, in assay [5], the GLP1 secretion stimulation is 2.4% (inactive). Moreover, the inhibition of viability in assay [6] was 42.6% (inactive). Moreover, the viability decrease (inhibition) in assay [7] is 49.6% (inactive); in assay [8] it was 2.6% (inactive).
Regarding `CC(=O)SCC(CC(=O)c1ccc(C)cc1)C(=O)O` (centres undefined), the nuclear beta-catenin stimulation in assay [1] (at 10 µM) is 0.5% (inactive); in assay [1] (stimulation, at 2 µM), -0.4%. Moreover, in assay [2], the insulin secretion stimulation was 2.9% (inactive). Moreover, the viability decrease in assay [3] is -5.5% (inactive). In addition, the tube area decrease in assay [4] was -18.7% (inactive). In assay [5], the GLP1 secretion stimulation is 1.4% (inactive). Besides, the inhibition of viability in assay [6] was -12.2% (inactive). Further, the viability decrease (inhibition) in assay [7] is -19.1% (inactive); in assay [8] it was -15.2% (inactive).
Regarding `NC[C@H]1O[C@H](O[C@H]2[C@@H](O)[C@@H](O[C@H]3O[C@H](CO)[C@@H](O)[C@H](N)[C@@H]3O)[C@H](N)C[C@@H]2N)[C@H](N)C[C@H]1O`, the nuclear beta-catenin stimulation in assay [1] (at 10 µM) was 0.2% (inactive); in assay [1] (stimulation, at 2 µM) it was 1.4%. Also, in assay [2], the insulin secretion stimulation is -1.2% (inactive). The viability decrease in assay [3] is -19.7% (inactive). In addition, the tube area decrease in assay [4] is -1.5% (inactive). The GLP1 secretion stimulation in assay [5] was -0.3% (inactive). Further, in assay [6], the inhibition of viability is -0.2% (inactive). For the same compound, the viability decrease (inhibition) in assay [7] is 39.1% (inactive); in assay [8], -15.9% (inactive).
In the case of `O=C(O)c1ccc(OCCCOc2ccc(C(=O)O)cc2)cc1`, the nuclear beta-catenin stimulation in assay [1] (at 10 µM) was 1.9% (inactive); in assay [1] (stimulation, at 2 µM), 0.7%. In assay [2], the insulin secretion stimulation is 3.2% (inactive). Also, in assay [3], the viability decrease was -0.8% (inactive). Also, in assay [4], the tube area decrease was -2.8% (inactive). In addition, in assay [5], the GLP1 secretion stimulation is -1.8% (inactive). The inhibition of viability in assay [6] is -0.8% (inactive). The viability decrease (inhibition) in assay [7] is 5.3% (inactive); in assay [8], -6.3% (inactive).
Take `CCN1/C(=C/C=C/c2sc3ccccc3[n+]2CC)Sc2ccccc21`: the nuclear beta-catenin stimulation in assay [1] (at 10 µM) is 1.2% (inactive); in assay [1] (stimulation, at 2 µM) it was 7.5%. Besides, the insulin secretion stimulation in assay [2] was -0.5% (inactive). Besides, the viability decrease in assay [3] is 99.1% (active). The tube area decrease in assay [4] was -349% (inactive). In addition, the GLP1 secretion stimulation in assay [5] was -2.9% (inactive). The inhibition of viability in assay [6] is 98.8% (active). Besides, the viability decrease (inhibition) in assay [7] was 103% (active); in assay [8] it was 102% (active).
As for `O=C(/C=C/c1ccccc1)OCc1ccccc1`, the nuclear beta-catenin stimulation in assay [1] (at 10 µM) is 1.3% (inactive); in assay [1] (stimulation, at 2 µM), 0.1%. Further, the insulin secretion stimulation in assay [2] is -0.1% (inactive). For the same compound, in assay [3], the viability decrease is -14.9% (inactive). Moreover, the tube area decrease in assay [4] is 3% (inactive). Also, the GLP1 secretion stimulation in assay [5] is -1.3% (inactive). Moreover, the inhibition of viability in assay [6] is 5.05% (inactive). The viability decrease (inhibition) was 19.3% (inactive) in assay [7] and 7.4% (inactive) in assay [8].
As to `Oc1ccccc1-c1nnco1`, the nuclear beta-catenin stimulation in assay [1] (at 10 µM) was 0.3% (inactive); in assay [1] (stimulation, at 2 µM), -0.2%. Also, the insulin secretion stimulation in assay [2] is 3.2% (inactive). Moreover, the viability decrease in assay [3] was -2.4% (inactive). Also, the tube area decrease in assay [4] was -3.9% (inactive). Also, the GLP1 secretion stimulation in assay [5] was -0.1% (inactive). Besides, in assay [6], the inhibition of viability was 12.2% (inactive). Moreover, the viability decrease (inhibition) in assay [7] was 22.1% (inactive); in assay [8], -0.7% (inactive).
Turning to `Cc1cc(O)c(Cl)c(C)c1Cl`, the nuclear beta-catenin stimulation in assay [1] (at 10 µM) was 0.8% (inactive); in assay [1] (stimulation, at 2 µM), -0.1%. Further, the insulin secretion stimulation in assay [2] is -1.8% (inactive). Also, the viability decrease in assay [3] is -24.1% (inactive). Further, the tube area decrease in assay [4] is 7.2% (inactive). For the same compound, the GLP1 secretion stimulation in assay [5] was -2% (inactive). In addition, the inhibition of viability in assay [6] is -6.7% (inactive). Also, the viability decrease (inhibition) in assay [7] was -0.8% (inactive); in assay [8], -12.3% (inactive).
Turning to `CC1(S(=O)(=O)O)CC(=O)c2ccccc2C1=O` (centres undefined), the nuclear beta-catenin stimulation in assay [1] (at 10 µM) was 30.3% (inactive); in assay [1] (stimulation, at 2 µM) it was -0.2%. Further, in assay [2], the insulin secretion stimulation is -0.7% (inactive). Further, the viability decrease in assay [3] was 98.8% (active). For the same compound, the tube area decrease in assay [4] is 54.7% (active). In addition, the GLP1 secretion stimulation in assay [5] is 1.2% (inactive). Also, in assay [6], the inhibition of viability was 99.2% (active). Further, the viability decrease (inhibition) in assay [7] and in assay [8] was 102% (active) throughout.
On to `CN1CCN(C(=O)C2CCCCC2)CC1`, for which the nuclear beta-catenin stimulation is 0% (inactive) in assay [1] (at 10 µM) and -0.3% in assay [1] (stimulation, at 2 µM). Also, in assay [2], the insulin secretion stimulation is 4.2% (inactive). Moreover, the viability decrease in assay [3] was -2.7% (inactive). For the same compound, the tube area decrease in assay [4] is -5.2% (inactive). In addition, the GLP1 secretion stimulation in assay [5] was 5.1% (inactive). The inhibition of viability in assay [6] is 12% (inactive). The figures for the viability decrease (inhibition) in assay [7] and in assay [8] were 28.1% (inactive) and 11.9% (inactive), respectively.
